Publication PMC11006913

Assays:
Assay in all cases: PBM; 200 nM protein, PBS
Settings in all cases: dsDNA, one strand shown
NKX3-2 [1] = molecular target: NKX3-2 (Homo sapiens, UniProt P78367 192-278, P234S)
NKX3-2 [2] = molecular target: NKX3-2 (Homo sapiens, UniProt P78367 192-278)
CRX = CRX (Homo sapiens, UniProt O43186 26-111, R41L)
ALX1 = ALX1 (Homo sapiens, UniProt Q15699 118-204)
HOXA4 = HOXA4 (Homo sapiens, UniProt Q00056 201-287, W262F)
ALX3 = ALX3 (Homo sapiens, UniProt O95076 139-225, N203S)
HOXA2 = HOXA2 (Homo sapiens, UniProt O43364 129-215)
NKX2-5 = NKX2-5 (Homo sapiens, UniProt P52952 125-210)
Chain of NKX2-5 (P52952 125-210): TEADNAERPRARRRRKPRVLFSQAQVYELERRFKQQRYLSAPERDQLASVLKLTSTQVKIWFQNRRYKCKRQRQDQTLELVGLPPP

Chain of NKX3-2 (Homo sapiens, UniProt P78367 192-278) (P78367 192-278): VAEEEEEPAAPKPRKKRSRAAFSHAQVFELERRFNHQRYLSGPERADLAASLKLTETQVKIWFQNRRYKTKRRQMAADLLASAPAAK
Chain of NKX3-2 (Homo sapiens, UniProt P78367 192-278, P234S) (P78367 192-278 P234S): as the sequence (P78367 192-278) above, with P43S counted along it
Chain of CRX (O43186 26-111 R41L): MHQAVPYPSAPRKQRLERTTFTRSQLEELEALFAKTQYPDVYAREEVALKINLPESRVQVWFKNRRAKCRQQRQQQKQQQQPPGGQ
Chain of HOXA2 (O43364 129-215): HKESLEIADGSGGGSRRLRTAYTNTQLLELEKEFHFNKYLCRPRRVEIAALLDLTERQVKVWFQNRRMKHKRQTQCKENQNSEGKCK
Chain of ALX3 (O95076 139-225 N203S): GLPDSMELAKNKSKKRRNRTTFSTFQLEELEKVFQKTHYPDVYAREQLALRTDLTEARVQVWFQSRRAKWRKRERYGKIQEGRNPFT
Chain of HOXA4 (Q00056 201-287 W262F): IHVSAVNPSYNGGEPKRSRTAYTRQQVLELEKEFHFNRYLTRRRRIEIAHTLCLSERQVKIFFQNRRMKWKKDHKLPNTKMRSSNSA
Chain of ALX1 (Q15699 118-204): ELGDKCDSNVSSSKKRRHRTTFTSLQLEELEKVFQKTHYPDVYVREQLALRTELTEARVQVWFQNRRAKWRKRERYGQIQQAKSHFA

CCCACTTC
binding signal (NKX3-2 [1]): 12.7 upbm affinity estimate (log intensity, higher = more binding, comparable within an allelic series)
binding signal (NKX3-2 [2]): 12.8 upbm affinity estimate (log intensity, higher = more binding, comparable within an allelic series)

GAAGTGGC
binding signal (NKX3-2 [1]): 12.7 upbm affinity estimate (log intensity, higher = more binding, comparable within an allelic series)
binding signal (NKX3-2 [2]): 12.8 upbm affinity estimate (log intensity, higher = more binding, comparable within an allelic series)

AAGTGCCG
binding signal (NKX3-2 [1]): 12.5 upbm affinity estimate (log intensity, higher = more binding, comparable within an allelic series)
binding signal (NKX3-2 [2]): 12.6 upbm affinity estimate (log intensity, higher = more binding, comparable within an allelic series)

AGAGGGCA
binding signal (NKX3-2 [1]): 11.8 upbm affinity estimate (log intensity, higher = more binding, comparable within an allelic series)
binding signal (NKX3-2 [2]): 11.8 upbm affinity estimate (log intensity, higher = more binding, comparable within an allelic series)

CAAAGTGG
binding signal (NKX3-2 [1]): 12.8 upbm affinity estimate (log intensity, higher = more binding, comparable within an allelic series)
binding signal (NKX3-2 [2]): 12.9 upbm affinity estimate (log intensity, higher = more binding, comparable within an allelic series)

AAAGTGGA
binding signal (NKX3-2 [1]): 12.6 upbm affinity estimate (log intensity, higher = more binding, comparable within an allelic series)
binding signal (NKX3-2 [2]): 12.6 upbm affinity estimate (log intensity, higher = more binding, comparable within an allelic series)

GGACCCGA
binding signal (NKX3-2 [1]): 10.6 upbm affinity estimate (log intensity, higher = more binding, comparable within an allelic series)
binding signal (NKX3-2 [2]): 10.6 upbm affinity estimate (log intensity, higher = more binding, comparable within an allelic series)

GGGCGGAA
binding signal (NKX3-2 [1]): 10.7 upbm affinity estimate (log intensity, higher = more binding, comparable within an allelic series)
binding signal (NKX3-2 [2]): 10.7 upbm affinity estimate (log intensity, higher = more binding, comparable within an allelic series)

AGACCACT
binding signal (NKX3-2 [1]): 12 upbm affinity estimate (log intensity, higher = more binding, comparable within an allelic series)
binding signal (NKX3-2 [2]): 12.1 upbm affinity estimate (log intensity, higher = more binding, comparable within an allelic series)

GAGGCAGC
binding signal (NKX3-2 [1]): 10.4 upbm affinity estimate (log intensity, higher = more binding, comparable within an allelic series)
binding signal (NKX3-2 [2]): 10.4 upbm affinity estimate (log intensity, higher = more binding, comparable within an allelic series)

ACCTCTTG
binding signal (NKX3-2 [1]): 11.6 upbm affinity estimate (log intensity, higher = more binding, comparable within an allelic series)
binding signal (NKX3-2 [2]): 11.7 upbm affinity estimate (log intensity, higher = more binding, comparable within an allelic series)

AGTGCACT
binding signal (NKX3-2 [1]): 12.3 upbm affinity estimate (log intensity, higher = more binding, comparable within an allelic series)
binding signal (NKX3-2 [2]): 12.6 upbm affinity estimate (log intensity, higher = more binding, comparable within an allelic series)

CGAGTGCA
binding signal (NKX3-2 [1]): 11.7 upbm affinity estimate (log intensity, higher = more binding, comparable within an allelic series)
binding signal (NKX3-2 [2]): 11.8 upbm affinity estimate (log intensity, higher = more binding, comparable within an allelic series)

CCTATGGC
binding signal (NKX3-2 [1]): 10.6 upbm affinity estimate (log intensity, higher = more binding, comparable within an allelic series)
binding signal (NKX3-2 [2]): 10.6 upbm affinity estimate (log intensity, higher = more binding, comparable within an allelic series)

CAGGGAAG
binding signal (NKX3-2 [1]): 10.5 upbm affinity estimate (log intensity, higher = more binding, comparable within an allelic series)
binding signal (NKX3-2 [2]): 10.5 upbm affinity estimate (log intensity, higher = more binding, comparable within an allelic series)

CCGAGTAC
binding signal (NKX3-2 [1]): 11.5 upbm affinity estimate (log intensity, higher = more binding, comparable within an allelic series)
binding signal (NKX3-2 [2]): 11.6 upbm affinity estimate (log intensity, higher = more binding, comparable within an allelic series)

ATCCGAGC
binding signal (NKX3-2 [1]): 10.6 upbm affinity estimate (log intensity, higher = more binding, comparable within an allelic series)
binding signal (NKX3-2 [2]): 10.6 upbm affinity estimate (log intensity, higher = more binding, comparable within an allelic series)

CCTGCCCG
binding signal (NKX3-2 [1]): 10.7 upbm affinity estimate (log intensity, higher = more binding, comparable within an allelic series)
binding signal (NKX3-2 [2]): 10.7 upbm affinity estimate (log intensity, higher = more binding, comparable within an allelic series)

AGGAAAAA
binding signal (NKX3-2 [1]): 10.5 upbm affinity estimate (log intensity, higher = more binding, comparable within an allelic series)
binding signal (NKX3-2 [2]): 10.6 upbm affinity estimate (log intensity, higher = more binding, comparable within an allelic series)

CAAGGGTC
binding signal (NKX3-2 [1]): 11.7 upbm affinity estimate (log intensity, higher = more binding, comparable within an allelic series)
binding signal (NKX3-2 [2]): 11.8 upbm affinity estimate (log intensity, higher = more binding, comparable within an allelic series)

ACCAAGAG
binding signal (NKX3-2 [1]): 11.7 upbm affinity estimate (log intensity, higher = more binding, comparable within an allelic series)
binding signal (NKX3-2 [2]): 11.8 upbm affinity estimate (log intensity, higher = more binding, comparable within an allelic series)

GCCCCCGA
binding signal (NKX3-2 [1]): 10.4 upbm affinity estimate (log intensity, higher = more binding, comparable within an allelic series)
binding signal (NKX3-2 [2]): 10.4 upbm affinity estimate (log intensity, higher = more binding, comparable within an allelic series)

AGGCGCCG
binding signal (NKX3-2 [1]): 10.5 upbm affinity estimate (log intensity, higher = more binding, comparable within an allelic series)
binding signal (NKX3-2 [2]): 10.5 upbm affinity estimate (log intensity, higher = more binding, comparable within an allelic series)

CGACCTAG
binding signal (NKX3-2 [1]): 10.6 upbm affinity estimate (log intensity, higher = more binding, comparable within an allelic series)
binding signal (NKX3-2 [2]): 10.6 upbm affinity estimate (log intensity, higher = more binding, comparable within an allelic series)

GAGACCGC
binding signal (NKX3-2 [1]): 10.7 upbm affinity estimate (log intensity, higher = more binding, comparable within an allelic series)
binding signal (NKX3-2 [2]): 10.7 upbm affinity estimate (log intensity, higher = more binding, comparable within an allelic series)

AAAGTGGC
binding signal (NKX3-2 [1]): 12.6 upbm affinity estimate (log intensity, higher = more binding, comparable within an allelic series)
binding signal (NKX3-2 [2]): 12.6 upbm affinity estimate (log intensity, higher = more binding, comparable within an allelic series)

ACGGCAGC
binding signal (NKX3-2 [1]): 10.6 upbm affinity estimate (log intensity, higher = more binding, comparable within an allelic series)
binding signal (NKX3-2 [2]): 10.5 upbm affinity estimate (log intensity, higher = more binding, comparable within an allelic series)

CACGGACC
binding signal (NKX3-2 [1]): 10.6 upbm affinity estimate (log intensity, higher = more binding, comparable within an allelic series)
binding signal (NKX3-2 [2]): 10.6 upbm affinity estimate (log intensity, higher = more binding, comparable within an allelic series)

CGGGCAGC
binding signal (NKX3-2 [1]): 10.6 upbm affinity estimate (log intensity, higher = more binding, comparable within an allelic series)
binding signal (NKX3-2 [2]): 10.5 upbm affinity estimate (log intensity, higher = more binding, comparable within an allelic series)

TAAGAACA
binding signal (NKX3-2 [1]): 11.4 upbm affinity estimate (log intensity, higher = more binding, comparable within an allelic series)
binding signal (NKX3-2 [2]): 11.5 upbm affinity estimate (log intensity, higher = more binding, comparable within an allelic series)

AAAGTGGG
binding signal (NKX3-2 [1]): 12.4 upbm affinity estimate (log intensity, higher = more binding, comparable within an allelic series)
binding signal (NKX3-2 [2]): 12.6 upbm affinity estimate (log intensity, higher = more binding, comparable within an allelic series)

CGACGGCC
binding signal (NKX3-2 [1]): 10.7 upbm affinity estimate (log intensity, higher = more binding, comparable within an allelic series)
binding signal (NKX3-2 [2]): 10.6 upbm affinity estimate (log intensity, higher = more binding, comparable within an allelic series)

GAGCTAGC
binding signal (NKX3-2 [1]): 10.7 upbm affinity estimate (log intensity, higher = more binding, comparable within an allelic series)
binding signal (NKX3-2 [2]): 10.7 upbm affinity estimate (log intensity, higher = more binding, comparable within an allelic series)

CCGCTCAG
binding signal (NKX3-2 [1]): 10.6 upbm affinity estimate (log intensity, higher = more binding, comparable within an allelic series)
binding signal (NKX3-2 [2]): 10.6 upbm affinity estimate (log intensity, higher = more binding, comparable within an allelic series)

CCACTTCC
binding signal (NKX3-2 [1]): 12.6 upbm affinity estimate (log intensity, higher = more binding, comparable within an allelic series)
binding signal (NKX3-2 [2]): 12.7 upbm affinity estimate (log intensity, higher = more binding, comparable within an allelic series)

CCCCCAAA
binding signal (NKX3-2 [1]): 10.7 upbm affinity estimate (log intensity, higher = more binding, comparable within an allelic series)
binding signal (NKX3-2 [2]): 10.7 upbm affinity estimate (log intensity, higher = more binding, comparable within an allelic series)

GAGTAGAC
binding signal (NKX3-2 [1]): 11.6 upbm affinity estimate (log intensity, higher = more binding, comparable within an allelic series)
binding signal (NKX3-2 [2]): 11.6 upbm affinity estimate (log intensity, higher = more binding, comparable within an allelic series)

CCTCTTAC
binding signal (NKX3-2 [1]): 12.1 upbm affinity estimate (log intensity, higher = more binding, comparable within an allelic series)
binding signal (NKX3-2 [2]): 12.2 upbm affinity estimate (log intensity, higher = more binding, comparable within an allelic series)

AGTATTAG
binding signal (CRX): 10.8 upbm affinity estimate (log intensity, higher = more binding, comparable within an allelic series)

CAGATTAC
binding signal (CRX): 12.3 upbm affinity estimate (log intensity, higher = more binding, comparable within an allelic series)

GTCAACAA
binding signal (ALX1): 7.43 upbm affinity estimate (log intensity, higher = more binding, comparable within an allelic series)

CCATTAGA
binding signal (HOXA4): 10.6 upbm affinity estimate (log intensity, higher = more binding, comparable within an allelic series)

CTATATTA
binding signal (ALX3): 8.73 upbm affinity estimate (log intensity, higher = more binding, comparable within an allelic series)

AAATACCA
binding signal (HOXA2): 9.01 upbm affinity estimate (log intensity, higher = more binding, comparable within an allelic series)

GACACTAA
binding signal (HOXA2): 9.38 upbm affinity estimate (log intensity, higher = more binding, comparable within an allelic series)

AATTGACC
binding signal (NKX2-5): 10.6 upbm affinity estimate (log intensity, higher = more binding, comparable within an allelic series)

GGAGAGTA
binding signal (NKX3-2 [2]): 11.6 upbm affinity estimate (log intensity, higher = more binding, comparable within an allelic series)

CCCTCAAA
binding signal (NKX3-2 [2]): 11.6 upbm affinity estimate (log intensity, higher = more binding, comparable within an allelic series)
